Molecules are shown by their SMILES. Compounds without any hit were thinned out: in the full panel of roughly 83,000, 20% have a hit.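 Step 1: grow cells in 96-well plates. Step 2: add test compound at a single concentration. Step 3: incubate 48 h. Step 4: record percent growth.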 A number with no mark means an inactive call. Active and inactive are the calls of the source. The calls were made as follows: active = growth percent below 10; inactive = the rest.

The subject of the assay is BT-549 breast. Briefly: NCI-60 one-dose screen, 48 h (100 = growth as untreated, 0 = no growth, -100 = all killed). The following applies: 10 µM.
As to `COc1cc(/C=C/C(=O)c2ccc(C(F)(F)F)cc2)ccc1Oc1nc(Nc2ccc(F)cc2)nc(N(C)C)n1`, the growth is 90.9%.

On to `Cc1ccc(/C=C/C(=O)c2ccc(NC(=O)CSc3nnc(-c4c[nH]c5ccccc45)n3-c3ccccc3)cc2)c(C)c1`, for which the growth was 52.8%.

With `COc1ccc(/C=C/C(=O)c2ccc(S(=O)(=O)NCCNc3nc(Nc4ccc(F)cc4)nc(N(C)C)n3)cc2)cc1`, the growth is 36.2%.

In the case of `Nc1nnc(-c2c[nH]c3ncccc23)c(-c2c[nH]c3ccc(Br)cc23)n1`, the growth was 38.6%.

With `CC(=O)OC[C@@]1(C)C2CC[C@]3(C)C(CC=C4C5CC(C)(C)CC[C@]5(C(=O)Nc5ccccc5)CC[C@]43C)[C@@]2(C)C[C@@H](OC(C)=O)[C@@H]1OC(C)=O` (some centres not stated), the growth is 47.7%.

For `O=C(CSc1nnc(-c2c[nH]c3ccccc23)n1-c1ccccc1)Nc1ccc(C(=O)/C=C/c2cccc([N+](=O)[O-])c2)cc1`, the growth is 93.5%.

In the case of `C/C(=C\c1ccc(O)cc1O)c1ccc2ccc(O)cc2[o+]1`, the growth is 45.5%.

As for `CCCCOc1ccc(Nc2nc3ccccc3nc2Nc2ccc(OCCCC)cc2)cc1`, the growth is 104%.

Turning to `Nc1nc(Nc2ccc(Cl)cc2)nn1Cc1cccc(Br)c1`, the growth was 34.2%.

With `COc1ccc(/C=N/N=C(\C)c2ccc3c(c2)Nc2ccccc2S3)cc1O`, the growth is 40.1%.

On to `O=C(CSc1nnc(-c2c[nH]c3ccccc23)n1-c1ccccc1)c1ccc(Br)cc1`, for which the growth is 65.2%.

As to `COC(=O)c1c(C(=O)OC)c2n(c1C)[C@@H]([C@@H](C)[C@H]1CC[C@H]3[C@@H]4CCC5=CC(=O)CC[C@]5(C)[C@H]4CC[C@]13C)SC2`, the growth was -3.38% (active).

The values are drawn from PubChem BioAssay (NCI).
